The source made the active and inactive calls. Unless noted, the rule behind the calls is not given here.

The source of these data is PubChem BioAssay.

Test [1] in a line: compounds binding Alexa647 anti-His antibody – biochemical, small-molecule microarray, 635 nm fluorescence, artefact control for SMM control protein annotation, primary screen (AID 1128).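 Note: score merges feature fluorescence with signal-to-noise for each printed compound spot.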 The settings on record: higher = more signal.
Test [2] has as its system Human papillomavirus type 1a E7 protein (residues 1-88). Briefly: HPV1a E7 small-molecule binders, primary screen, biochemical, small-molecule microarray, residues 1-88, 635 nm (AID 1129). The settings on record: small-molecule microarray binding, fluorescence 635 nm; higher = more signal.
Test [3] addresses Focal adhesion kinase 1 (Homo sapiens) (UniProt Q05397). Nature of the test: PTK2 protein binding on printed compound slides – biochemical, small-molecule microarray, 635/667 nm fluorescence, BSA, DTT, primary screen (AID 1130).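 Note: composite of spot emission at 667 nm and signal to noise over triplicate slides.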 The conditions noted are these: 635 nm fluorescence, higher = more signal.
In test [4] the test system is Fibrinogen (Alexa647-labelled). Nature of the test: Alexa647-fibrinogen binding to printed small molecules – biochemical, small-molecule microarray, 635/667 nm fluorescence, artefact control for SMM control-protein annotation, profiling panel (AID 1131).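 Note: z-score merges 667 nm fluorescence with per-spot signal-to-noise over triplicate slides.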 The settings on record: fibrinogen-A647 binding fluorescence, higher = more signal.
Test [5] deals with Follistatin (Homo sapiens) (UniProt P19883). Briefly: FST protein binding to printed compounds – biochemical, small-molecule microarray, 635/667 nm fluorescence, primary screen (AID 1132). The settings on record: 635 nm fluorescence, higher = more signal.
Sequence of Follistatin (Homo sapiens) (P19883 whole entry, looked up): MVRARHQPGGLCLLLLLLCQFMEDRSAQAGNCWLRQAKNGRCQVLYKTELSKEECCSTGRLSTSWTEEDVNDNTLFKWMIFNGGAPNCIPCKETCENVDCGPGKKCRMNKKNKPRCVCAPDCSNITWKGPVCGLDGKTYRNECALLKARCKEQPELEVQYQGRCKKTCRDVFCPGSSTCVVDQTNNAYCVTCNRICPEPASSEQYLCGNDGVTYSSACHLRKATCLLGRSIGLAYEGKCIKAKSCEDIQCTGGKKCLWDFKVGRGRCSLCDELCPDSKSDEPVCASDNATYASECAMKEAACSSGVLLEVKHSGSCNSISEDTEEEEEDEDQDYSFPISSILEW
Test [6] addresses Fibroblast growth factor 2 (Homo sapiens) (UniProt P09038). Nature of the test: basic fibroblast growth factor binding to printed compounds – biochemical, small-molecule microarray, 635/667 nm fluorescence, primary screen (AID 1133). The settings on record: FGF2, fluorescence 635/667, higher = more signal.
A short description of test [7]: JC-1 mitochondrial potential readout, lung cancer cells – cell-based, A549, JC-1 fluorescence, basal, 24 h, 100 nL, profiling panel (AID 1138).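 Note: A549 lung adenocarcinoma cells under basal conditions with no added stimulus; test concentration not given here.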 The conditions noted are these: higher = more signal.
Test [8] deals with Lefty1. Briefly: Lefty1 protein binding to printed compounds – biochemical, small-molecule microarray, 635/667 nm fluorescence, primary screen (AID 1139). The conditions noted are these: fluorescence 635/667, higher = more signal.
The subject of test [9] is wheat germ agglutinin (Triticum aestivum), Alexa647-labelled. Nature of the test: Alexa647-WGA lectin binding to printed small molecules – biochemical, small-molecule microarray, 635/667 nm fluorescence, artefact control for SMM control-protein annotation, profiling panel (AID 1140).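 Note: score merges 667 nm feature emission with signal to noise over triplicate slides.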 The conditions noted are these: WGA-A647 binding, 635 nm fluorescence, higher = more signal.

Test [10] deals with Luciferin 4-monooxygenase (Photinus pyralis) (UniProt P08659). Briefly: inhibition of purified Photinus pyralis luciferase – biochemical, luminescence, purified enzyme, 2006 set, primary screen (AID 1141).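 Note: cell-free assay with purified firefly luciferase at 100 ng per well in PBS; test concentration not given here.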 The conditions noted are these: purified firefly luciferase, SteadyGlo luminescence, 30 min; higher = more signal, called active from +8 up or from −8 down.
Sequence of Luciferin 4-monooxygenase (Photinus pyralis) (P08659 whole entry, looked up): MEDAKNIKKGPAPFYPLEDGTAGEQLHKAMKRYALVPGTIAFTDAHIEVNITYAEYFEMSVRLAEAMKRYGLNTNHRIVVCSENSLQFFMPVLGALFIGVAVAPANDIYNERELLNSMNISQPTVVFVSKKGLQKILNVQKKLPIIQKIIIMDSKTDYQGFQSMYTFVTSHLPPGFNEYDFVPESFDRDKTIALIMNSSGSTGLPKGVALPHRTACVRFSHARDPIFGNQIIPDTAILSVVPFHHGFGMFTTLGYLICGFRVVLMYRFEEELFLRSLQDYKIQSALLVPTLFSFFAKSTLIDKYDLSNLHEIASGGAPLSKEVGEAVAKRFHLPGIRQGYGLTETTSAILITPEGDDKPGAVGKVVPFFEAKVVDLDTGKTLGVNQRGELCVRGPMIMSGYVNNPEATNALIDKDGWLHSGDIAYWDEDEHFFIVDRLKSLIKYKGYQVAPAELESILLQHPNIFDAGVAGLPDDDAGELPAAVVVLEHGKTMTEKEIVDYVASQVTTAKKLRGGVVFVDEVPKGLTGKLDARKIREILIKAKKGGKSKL
Test [11] deals with Wnt5a (protein binding on small-molecule microarray). Briefly: small molecules binding Wnt5a protein – biophysical, small-molecule microarray, 635/667 nm fluorescence, primary screen (AID 1142).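 Note: fluorescence read at 667 nm with signal to noise per printed feature.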 The conditions noted are these: 635 nm fluorescence, higher = more signal.
Test [12] in a line: ATP-based viability of Huh7 replicon cells – cell-based, CellTiter-Glo luminescence, basal, 48 h, cytotoxicity control for HCV replication inhibitor project, primary screen (AID 1143).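 Note: Huh7 hepatoma cells carrying a hepatitis C replication reporter with no stimulus; test concentration not given here.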 The settings on record: higher = more signal, called active from +8 up or from −8 down. Background: A replicon is a self-replicating genome or part of one, used to study replication in cells.
A short description of test [13]: Pseudomonas biofilm growth suppression – PAO1 strain, BacTiter-Glo luminescence, LB-PBS, primary screen (AID 1144). The settings on record: P. aeruginosa PAO1 biofilm, 12 h, higher = more signal.
Test [14] in a line: basal CRE-LacZ reporter activity in PC12 – cell-based, unstimulated, primary screen (AID 1145). The conditions noted are these: no forskolin, luminescence, 4.5 h, higher = more signal, called active from +8 up or from −8 down.
The nature of test [15]: forskolin-driven CRE-LacZ activity in PC12 – cell-based, CRE-LacZ reporter, forskolin-stimulated, primary screen (AID 1146).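 Note: PC12 cells with 6xCRE LacZ reporter stimulated by forskolin 10 µM; beta-galactosidase reporter signal reflecting CREB driven transcription.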 The conditions noted are these: luminescence, 4.5 h, higher = more signal, called active from +8 up or from −8 down.
The target in test [16] is Streptavidin (Streptomyces avidinii) (UniProt P22629). Briefly: compounds binding control protein streptavidin – biophysical, small-molecule microarray, 635/667 nm fluorescence, artefact control for SMM compound annotation, primary screen (AID 1147).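 Note: signal reflects streptavidin binding to arrayed compounds as a control protein.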 The conditions noted are these: higher = more signal.
Sequence of Streptavidin (Streptomyces avidinii) (P22629 whole entry, looked up): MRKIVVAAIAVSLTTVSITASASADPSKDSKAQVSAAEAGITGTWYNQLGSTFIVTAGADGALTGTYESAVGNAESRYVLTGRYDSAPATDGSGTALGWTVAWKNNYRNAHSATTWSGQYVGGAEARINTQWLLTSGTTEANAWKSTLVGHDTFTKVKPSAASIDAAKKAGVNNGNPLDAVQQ
Test [17] in a line: probe aInhba binding on compound microarray – biochemical, small-molecule microarray, 635/667 nm fluorescence, primary screen (AID 1148).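 Note: score merges 667nm spot fluorescence with signal-to-noise for antibody binding to printed compounds.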 The settings on record: higher = more signal.
The target of test [18] is Torsin-1A (Homo sapiens) (UniProt O14656). Briefly: TOR1A wild-type binding on microarray – cell lysate, small-molecule microarray, lysate, 635/667 nm, primary screen (AID 1149). The conditions noted are these: COS7 hTOR1A-WT lysate, 635 nm fluorescence, higher = more signal.
Sequence of Torsin-1A (Homo sapiens) (O14656 whole entry, looked up): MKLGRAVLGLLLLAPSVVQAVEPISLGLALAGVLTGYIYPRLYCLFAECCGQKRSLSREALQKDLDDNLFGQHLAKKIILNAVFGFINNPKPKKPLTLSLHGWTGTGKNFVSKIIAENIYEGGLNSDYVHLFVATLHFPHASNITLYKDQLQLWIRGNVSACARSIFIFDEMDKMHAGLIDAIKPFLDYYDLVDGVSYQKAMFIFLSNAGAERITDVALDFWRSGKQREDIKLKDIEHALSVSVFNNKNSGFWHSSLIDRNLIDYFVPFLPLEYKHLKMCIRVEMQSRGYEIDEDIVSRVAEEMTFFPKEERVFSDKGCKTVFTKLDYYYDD
Test [19] has the same target. Briefly: torsin A mutant lysate binding on microarrays – cell lysate, small-molecule microarray, COS7 lysate, 635/667 nm fluorescence, primary screen (AID 1150).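 Note: score pools 667 nm emission and signal to noise measuring lysate protein binding.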 The settings on record: COS7 hTOR1A mutant lysate, 635 nm fluorescence, higher = more signal.
The subject of test [20] is Sonic hedgehog protein (Shh). Nature of the test: Sonic hedgehog microarray binding compounds – biochemical, small-molecule microarray, 635/667 nm fluorescence, primary screen (AID 1151).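 Note: Shh protein binding to compounds spotted on small-molecule microarray slides; score combines spot fluorescence intensity with signal-to-noise across triplicate slides.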 The settings on record: 635 nm fluorescence, higher = more signal.

Sequence of Fibroblast growth factor 2 (Homo sapiens) (P09038 whole entry, looked up): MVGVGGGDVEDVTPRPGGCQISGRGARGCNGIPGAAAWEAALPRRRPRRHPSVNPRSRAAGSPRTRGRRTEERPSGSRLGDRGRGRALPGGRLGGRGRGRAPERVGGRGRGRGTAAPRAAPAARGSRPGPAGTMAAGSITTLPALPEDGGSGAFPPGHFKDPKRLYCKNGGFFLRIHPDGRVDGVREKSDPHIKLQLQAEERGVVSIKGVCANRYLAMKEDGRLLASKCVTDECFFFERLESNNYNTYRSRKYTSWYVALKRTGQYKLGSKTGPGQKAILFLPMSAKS
Sequence of Focal adhesion kinase 1 (Homo sapiens) (Q05397 whole entry, looked up): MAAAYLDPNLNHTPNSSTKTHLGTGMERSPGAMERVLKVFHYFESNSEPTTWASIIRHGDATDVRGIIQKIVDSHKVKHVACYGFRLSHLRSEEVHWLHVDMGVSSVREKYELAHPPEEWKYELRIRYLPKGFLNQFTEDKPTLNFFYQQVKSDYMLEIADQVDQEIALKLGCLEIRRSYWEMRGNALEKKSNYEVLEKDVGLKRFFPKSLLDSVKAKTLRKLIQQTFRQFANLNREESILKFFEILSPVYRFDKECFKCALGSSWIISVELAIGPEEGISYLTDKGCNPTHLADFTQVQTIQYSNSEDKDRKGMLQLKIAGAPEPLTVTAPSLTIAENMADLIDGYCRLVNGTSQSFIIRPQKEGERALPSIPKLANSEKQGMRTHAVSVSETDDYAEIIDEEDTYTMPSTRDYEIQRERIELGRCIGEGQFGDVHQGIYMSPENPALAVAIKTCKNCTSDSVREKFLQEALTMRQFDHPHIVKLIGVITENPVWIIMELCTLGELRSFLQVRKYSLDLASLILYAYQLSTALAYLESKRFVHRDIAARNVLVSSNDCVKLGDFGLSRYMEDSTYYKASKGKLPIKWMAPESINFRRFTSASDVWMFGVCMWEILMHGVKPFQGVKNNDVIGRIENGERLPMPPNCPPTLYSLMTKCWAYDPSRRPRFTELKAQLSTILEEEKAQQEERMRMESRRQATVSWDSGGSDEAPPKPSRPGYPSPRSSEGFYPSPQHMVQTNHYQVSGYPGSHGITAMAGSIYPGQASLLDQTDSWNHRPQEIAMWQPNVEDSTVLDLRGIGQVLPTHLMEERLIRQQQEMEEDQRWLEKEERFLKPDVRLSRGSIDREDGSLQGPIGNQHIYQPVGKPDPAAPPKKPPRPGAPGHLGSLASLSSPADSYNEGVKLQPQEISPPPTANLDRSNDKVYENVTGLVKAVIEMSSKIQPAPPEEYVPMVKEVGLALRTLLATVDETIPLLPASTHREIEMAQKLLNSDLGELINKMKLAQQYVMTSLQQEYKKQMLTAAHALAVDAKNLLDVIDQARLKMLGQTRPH

As for `O=C1C[C@@](C(=O)NC2CC2)(c2ccc([N+](=O)[O-])cc2)[C@@H](c2ccc(CO)cc2I)N1C1CCCCC1`, the composite z-score in [1] was 0.342; in test [2], 1.24; in test [3], -0.109; in [4] it was 0.895; in [5], 1.24; in test [6], 1.27. The composite z-score in [8] was found to be 1.14; in test [9] it was 0.587; in test [11], 0.693; in test [16], 1.38; in [17], 0.0785; in test [18], 0.207. Further, the results for the composite z-score in test [19] and in test [20] were 0.461 and 2.09, respectively. The z-score in [7] was 1.75; in [10], -0.234 (inactive); in test [12], -3.54 (inactive); in [13], -0.691 (inactive); in test [14], 0.495 (inactive); in test [15], 0.714 (inactive).
With `CCCC[C@@H]1C[C@H]1[C@@H](NC(=O)c1ccccc1)c1ccc(C(=O)OC)cc1`, the composite z-score in [1] is -0.248; in test [2], -0.429; in test [3] it was 0.0213; in [4], 0.0563; in test [5], -0.676; in test [6], -1.67. The composite z-score is -0.684 in test [8]; -0.113 in test [9]; 0.106 in test [11]; -0.279 in test [16]; -0.018 in test [17]; -2.83 in test [18]. The composite z-score is -0.686 in [19] and -1.11 in [20]. Besides, the z-score was 0.348 in test [7]; -0.438 (inactive) in test [10]; -0.977 (inactive) in test [12]; -0.485 (inactive) in test [13]; 0.576 (inactive) in test [14]; 0.0003 (inactive) in test [15].
Take `O=C1OCCC/C=C\[C@H]2OC34C=CCN(Cc5ccccc5)C(=O)[C@H]3N(CCCO)C(=O)[C@@H]4C12` (stereo not given in full): the composite z-score in test [1] is -0.14; in test [2], -0.496; in test [3], -0.66; in [4] it was -1.64; in test [5], -1.29; in test [6] it was -1.08. Also, the composite z-score is -1.28 in [8]; -0.443 in test [9]; -0.597 in test [11]; -1.1 in test [16]; -0.176 in test [17]; -1.14 in [18]. For the same compound, the composite z-score in test [19] was -2.13; in test [20], -0.85. Further, the z-score is 1.26 in test [7]; -1.26 (inactive) in test [10]; -0.639 (inactive) in test [12]; 2.87 (inactive) in test [13]; 0.593 (inactive) in test [14]; -0.59 (inactive) in [15].
Consider `CC(C)C(O)C1C=CC2C(=O)N(c3ccccc3)C(=O)C2N1Nc1ccc([N+](=O)[O-])cc1` (stereo not given), for which the composite z-score is 0.663 in test [1]; 1.17 in [2]; 0.774 in [3]; 0.954 in test [4]; -0.197 in test [5]; -0.378 in test [6]. Further, the composite z-score in [8] was -0.0809; in test [9], 1.01; in test [11] it was 0.774; in test [16], 0.122; in [17] it was 0.726; in test [18], 0.0373. Moreover, the composite z-score in [19] was 0.142; in test [20], -0.688. Further, the z-score was -0.0625 in test [7]; 1.18 (inactive) in [10]; -0.208 (inactive) in test [12]; 0.21 (inactive) in [13]; -0.368 (inactive) in test [14]; -0.343 (inactive) in test [15].
Take `CC(C)N1C(=O)[C@@]2(Cc3ccccc31)c1ccccc1C(=O)N(Cc1ccccc1Cl)[C@H]2c1ccc(CO)cc1`: the composite z-score in [1] was -0.145; in [2] it was -1.3; in [3] it was -0.236; in [4], -2.02; in test [5] it was -1.17; in test [6], -0.468. Besides, the composite z-score in test [8] was -0.391; in test [9], -0.0789; in [11], -0.515; in [16], -0.136; in test [17] it was -0.29; in test [18] it was -1.47. Also, the figures for the composite z-score in [19] and in test [20] were -0.848 and -1.25, respectively. Also, the z-score was -0.176 in [7]; 0.847 (inactive) in [10]; -2.27 (inactive) in test [12]; -1.68 (inactive) in test [13]; 0.389 (inactive) in test [14]; -0.389 (inactive) in test [15].
